# Source: PubChem
# TDP1 cell CPT = DT40-hTDP1 cell growth loss with CPT; Potency, µM (doses to about 46.2 µM), for inactives: at the top dose activity change, negative = growth inhibition, most hits filed as inhibitors; actives 12% (n = 420,000); chicken DT40 Tdp1-/-;hTDP1 cells + 20 nM CPT, ATP luminescence, 48 h; also: potency is read from the fitted curve at half-maximal effect; nearly all actives have a fitted effect of over 55% in size
#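 Cell growth measured by CellTiter-Glo luminescence after a minimum 48 h, 37 C compound exposure with 20 nM CPT in Tdp1-knockout DT40 cells stably expressing hTDP1, seeded 400/well; qHTS titration format.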
# TDP1 cell noCPT = qHTS for Inhibitors of human tyrosyl-DNA phosphodiesterase 1 (TDP1): qHTS in cells in absence of CPT. Potency, µM (doses to about 46.2 µM), for inactives: top-dose activity change, negative = growth inhibition, most hits filed as inhibitors. actives 15% (n = 420,000). DT40 Tdp1-/- hTDP1 cells, no CPT, ATP luminescence, 48 h; also: potency is read from the fitted curve at half-maximal effect; nearly all actives have a fitted effect of over 55% in size
#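 A cellular qHTS used chicken DT40 cells lacking endogenous Tdp1 but carrying stably transfected human TDP1. Compounds were applied without camptothecin, and cell growth kinetics were judged by ATP-dependent luminescence after ≥48 hr.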
# RORg inh = inhibitors of mouse ROR gamma transcriptional activity. P51450. Drosophila S2 Gal4-RORgamma UAS-luciferase reporter, 20 h. Potency, µM (top dose mostly 53.6 µM), inactives show at the highest dose activity change, negative = inhibition, usual class: inhibitors. actives 5.4% (n = 310,000). AID 2551; also: potency is read from the fitted curve at half-maximal effect; nearly all actives have a fitted effect of over 60% in size
# Target sequence (P51450 whole entry, looked up, the tested form may be a part): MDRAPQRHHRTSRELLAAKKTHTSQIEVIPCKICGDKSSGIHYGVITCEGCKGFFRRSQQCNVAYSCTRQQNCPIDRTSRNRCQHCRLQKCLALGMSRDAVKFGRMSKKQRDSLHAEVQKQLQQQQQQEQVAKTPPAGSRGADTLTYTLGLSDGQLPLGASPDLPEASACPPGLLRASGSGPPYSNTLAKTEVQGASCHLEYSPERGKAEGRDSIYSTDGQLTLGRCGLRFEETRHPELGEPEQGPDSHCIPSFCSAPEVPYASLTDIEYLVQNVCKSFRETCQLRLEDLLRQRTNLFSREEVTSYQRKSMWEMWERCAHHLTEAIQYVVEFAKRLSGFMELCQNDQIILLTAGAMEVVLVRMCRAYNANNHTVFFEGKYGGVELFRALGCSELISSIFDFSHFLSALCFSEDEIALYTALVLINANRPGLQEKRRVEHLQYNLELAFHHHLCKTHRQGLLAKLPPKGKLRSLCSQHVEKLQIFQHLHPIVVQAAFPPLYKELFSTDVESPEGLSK
#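 Compounds are pin-transferred onto Drosophila Schneider cells expressing a copper-inducible Gal4–ROR gamma transactivation domain fusion. After 1 hr, copper sulfate is added to 700 uM final; luciferase is read 20 hr later.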
# LDHA inh = LDHA (human) enzyme inhibition | purified LDHA, NADH/diaphorase-resazurin fluorescence; hits give low values | activity change, % (values are at about 110 or 230 µM) | actives 0.15% (n = 480,000) | P00338; in the data active = activity change below about -30%; inconclusive = mostly about -25% to -30%;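 also: plate controls were DMSO wells for no effect and wells without enzyme for full effect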
#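 LDH5 2 nM; NADH 0.06 mM, pyruvate 0.2 mM; 200 mM Tris pH 7.4, EDTA, Tween-20; 5 min RT. Detection: diaphorase 0.133 mg/mL + resazurin 37 µM, fluorescence ex540/em590 at 0 and 20 min; normalized to enzyme-free and DMSO wells.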
# Gal4-VP16 FLuc = counter-screen for ROR gamma inhibitors: Gal4-VP16 reporter; Drosophila S2 Gal4-VP16 UAS-luciferase, luminescence, 20 h; Potency, µM (titrated, usually from 53.6 µM), without a hit: at the top dose activity, negative = inhibition, actives largely listed as inhibitors; AID 2546; actives 3.5% (n = 310,000);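 also: Gal4-VP16 expression switched on by copper sulfate through the metallothionein promoter; potency is read from the fitted curve at half-maximal effect; nearly all actives have a fitted effect of over 50% in size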
# IL-1B inflam inh = inhibitors of inflammasome signaling (IL-1 beta secretion). actives 4.7% (n = 360,000). activity change, % at 57.5 µM. AID 743279. THP-1 LPS/ATP IL-1B secretion, AlphaLISA, 16 h; hits give low values; in the data active = activity change below about -50%; inconclusive = mostly about -30% to -49%
#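 THP-1 cells pretreated 1 hr with compounds (up to 57.5 uM final), then stimulated with LPS (250 ng/mL final) plus ATP (1.25 mM final); secreted IL-1B measured by AlphaLISA after 16 hr, decreased signal indicating inhibition.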
# Numbers without * were called inactive; ? = inconclusive; nt = no result given. The list is not random: actives were taken first. Their share in the collection is about 18%. Unless noted, calls follow the shape of the dose curve; as a rule, active = well fitted curve in the direction sought with a large enough effect; inconclusive = small, poorly fitted or top-dose-only effect, or another doubt; inactive = no such curve, though single readings can be large; an effect the other way counts as inactive or inconclusive. Unless noted, % is scaled to controls: 0 for no effect and ±100 for the full control effect.
SMILES,TDP1 cell CPT,TDP1 cell noCPT,RORg inh,LDHA inh,Gal4-VP16 FLuc,IL-1B inflam inh
Cc1cccc(C(CC(=O)Nc2ccc(-c3ccno3)cc2)n2cccc2)c1 (stereo unspecified),nt,nt,nt,5,nt,nt
O=C(CCC(=O)Nc1ccc(Cl)cc1Cl)N/N=C/c1c2ccccc2cc2ccccc12,nt,nt,nt,7,nt,nt
CCCOc1cccc(C2c3c(oc4ccc(F)cc4c3=O)C(=O)N2c2nc(C)c(C(C)=O)s2)c1 (stereo unspecified),13µM*,15µM*,nt,-5,nt,nt
Cc1cc(NC(=O)COc2c(C)cc(Cl)cc2Cl)ccc1NC(=O)c1ccco1,nt,nt,nt,1,nt,nt
COc1ccccc1CC(=O)Nc1sc2c(c1C(N)=O)CCCC2,-5%,-32%,12%,0,-1%,10
CCC(C)NC(=O)COc1ccc(OCc2ccccc2)cc1 (stereo unspecified),?,26µM*,5%,3,-9%,19
Cc1ccccc1NC(=O)N1c2ccccc2CC1C (stereo unspecified),?,-26%,9%,-5,-8%,-10
C=CCSc1nnc(NC(=O)c2ccc3c(c2)OCCO3)s1,8%,-6%,nt,-1,nt,-3
Cc1cc(C(=O)Cn2nnc(-c3ccc(Cl)cc3)n2)c(C)n1CC1CCCO1 (stereo unspecified),12µM*,?,-2%,-4,32µM*,-71*
CCc1nc2c(OCc3ccc(Cl)cc3)cccn2c1N(C=O)Cc1ccccc1,?,23µM*,nt,-1,nt,-14
Cc1ccc(NS(=O)(=O)c2ccc(NC(=O)C3CC3)cc2)cc1C,18µM*,?,nt,0,nt,-2
Cc1cccc(NC(=O)CSC2=C(C#N)C3(CCC(C(C)(C)C)CC3)C(C#N)C(=O)N2)c1 (stereo unspecified),nt,nt,nt,-22,nt,nt
CC(Sc1ncc(C(F)(F)F)cc1Cl)C(=O)Nc1ccccc1F (stereo unspecified),nt,nt,nt,-17,nt,nt
COc1cc(C(=O)N2CCN(c3cccc(Cl)c3)CC2)ccc1OCC(=O)N1CCOCC1,?,?,nt,-2,nt,-12
O=C(Nc1nnc(C2CC2)s1)c1cc(S(=O)(=O)N2CCCCC2)ccc1N1CCOCC1,-20%,-20%,-16%,-2,-5%,?
COc1ccc(/C=C/C(=O)N(C)C2CCCCC2)cc1Br,?,?,19%,-4,-5%,-68*
Cc1cccc(C)c1NC(=O)/C(C#N)=C\c1ccc(OC(F)F)cc1,nt,nt,nt,15,nt,nt
Cn1nc(C(=O)N2CCN(c3ccc(Cl)cc3)CC2)c2c1-c1ccccc1S(=O)(=O)C2,16µM*,?,22%,-4,-19%,-58*
C=CCN(CC=C)S(=O)(=O)c1ccc(NC(=S)NC(=O)Cc2ccc(OC)cc2)cc1,?,21µM*,7.1µM*,-3,?,8
COC(=O)CCNC(=O)c1ccc(-c2ccccc2)cc1,nt,nt,nt,6,nt,nt
O=C1C=C(c2ccc3cc[nH]c3c2)C[C@@H](c2ccc3c(c2)OCO3)C1,1.8µM*,10µM*,nt,4,nt,2
CCOC(=O)c1c(NC(=S)Nc2cc([N+](=O)[O-])ccc2OC)sc2c1CCCCC2,nt,nt,5.6µM*,nt,4µM*,nt
CCCOc1ccc(F)cc1-c1cc(C(=O)NCc2cc(C(F)(F)F)cc(C(F)(F)F)c2)[nH]n1,?,?,nt,-5,nt,-12
CCN(CC)C(CNC(=O)Nc1cccc(C(=O)N2CCCCC2)c1)c1ccsc1 (stereo unspecified),nt,nt,nt,1,nt,nt
COc1cccc(/C=C/C(=O)OCc2ccc(C#N)cc2)c1OC,nt,nt,nt,0,nt,nt
CCCCCC(=O)N1C[C@@H](O)[C@H](n2cc(-c3ccc(F)cc3)nn2)C[C@@H]1c1ccc(Cl)cc1,16µM*,15µM*,nt,-7,nt,-56*
